Source: PubChem BioAssay AID778 (Sanford-Burnham Center for Chemical Genomics, 2007)
Among all 96,000 compounds or so, about 20,000 (21%) were called active.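 How the source made its calls: active means CYP2C19 inhibition above a set limit at 5 µM in the primary screen (cut at about 50% in these data); inactive means the rest.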 The list is a sample of the results.

Target: Cytochrome P450 2C19 (Homo sapiens) (UniProt P33261)
Test: blockers of cytochrome P450 2C19 activity – biochemical, luminescence, ADME assay, primary screen (AID 778);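 further: plate controls were negative control wells for no effect and 2.5 mM tranylcypromine positive control for full effect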
Details: CYP2C19 Supersomes, luciferin-H EGE luminescence, 30 min; at 5 µM; stronger effect = higher value

Sequence of Cytochrome P450 2C19 (Homo sapiens) (P33261 whole entry, looked up): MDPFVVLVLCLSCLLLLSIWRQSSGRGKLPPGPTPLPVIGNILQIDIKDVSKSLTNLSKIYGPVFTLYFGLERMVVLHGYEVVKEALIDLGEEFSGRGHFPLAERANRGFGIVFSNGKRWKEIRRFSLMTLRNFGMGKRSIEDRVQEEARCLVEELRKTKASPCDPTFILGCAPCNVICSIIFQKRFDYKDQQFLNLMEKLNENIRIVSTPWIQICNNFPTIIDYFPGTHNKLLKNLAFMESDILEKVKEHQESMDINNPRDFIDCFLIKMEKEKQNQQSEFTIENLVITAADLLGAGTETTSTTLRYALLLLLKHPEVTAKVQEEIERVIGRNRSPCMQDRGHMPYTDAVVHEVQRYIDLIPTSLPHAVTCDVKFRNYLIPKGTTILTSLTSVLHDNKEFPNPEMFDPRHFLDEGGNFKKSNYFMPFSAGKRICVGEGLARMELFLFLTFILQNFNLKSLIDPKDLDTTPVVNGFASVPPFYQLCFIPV

Compound	inhibition
COC(=O)Cc1nc2ccccc2[nH]1	3% (inactive)
CC1(N2CCOCC2)CC2(O)C(=[N+]1[O-])CCc1nonc12 (stereo unspecified)	21.6% (inactive)
O=C(CSc1nnc(-c2cccnc2)n1Cc1ccco1)c1ccc(Cl)cc1	27.8% (inactive)
CCN(CC)CCn1c(=S)[nH]c2ncccc2c1=O	-16.9% (inactive)
O=C1c2cccnc2C(=O)N1Cc1cccs1	21.3% (inactive)
CC(=O)N1CSCC1C(=O)O (stereo unspecified)	2.2% (inactive)
Cc1ccccc1NC(=O)C(C)c1ccc(-c2ccccc2)c(F)c1 (stereo unspecified)	7.1% (inactive)
COc1ccc(NC(=O)Cn2c(=O)n(Cc3ccco3)c(=O)c3ccccc32)cc1	15.9% (inactive)
Cc1cc(C)cc(NC(=O)N2CCC(NC(=O)c3ccc(F)cc3)CC2)c1	-9.5% (inactive)
CC1CCC2(CC1)NC(=O)N(CC(=O)c1cccn1C)C2=O (stereo unspecified)	9.9% (inactive)
COc1cc(OC)c(C(=O)Nc2ccc(N(C)C)cc2)cc1OC	-11% (inactive)
O=C1CCc2cc(S(=O)(=O)N3CCC(C(=O)NCc4ccccc4Cl)CC3)ccc2N1	88.6% (active)
O=C(COc1ccc2c3c(c(=O)oc2c1)CCC3)NC1CCCCC1	54.4% (active)
CCOC(=O)N1CC=C2C(C#N)=C(N)C(C#N)(C#N)[C@H](c3cccs3)[C@H]2C1	-4.5% (inactive)
N=c1c2c3c(sc2ncn1N)CCCCC3	-16% (inactive)
COC(=O)c1ccc(C(=O)OC)c(NC(=S)N2CCCCC2)c1	16.7% (inactive)
Cc1ccc(F)cc1NC(=O)c1ccc2c(c1)OCO2	33.3% (inactive)
Cc1cc(C)cc(NC(=O)c2cccc(NC(=O)C3C4CC5OC(=O)C3C5C4)c2)c1 (stereo unspecified)	3% (inactive)
CC(C)(C)C(=O)c1cnc(Nc2ccccc2)s1	36.7% (inactive)
Nc1cc(OC(=O)c2ccccc2Br)nn1S(=O)(=O)c1ccccc1	12.4% (inactive)
Nn1c(SCC(=O)NC2CCCC2)nnc1-c1ccccc1F	21.3% (inactive)
CCCc1[nH]nc2c1C(c1ccc(OC)c(Cn3nc(C)c(Br)c3C)c1)C(C#N)=C(N)O2 (stereo unspecified)	8% (inactive)
O=C(Cn1nnc(-c2ccc(CN3CCOCC3)cc2)n1)NC1CCCCC1	9% (inactive)
CCOC(=O)c1c(NC(=O)CSc2nnc(CN3CCOCC3)n2C)sc2c1CCCC2	48.7% (inactive)

Compound	inhibition
CCC(C)n1[nH]c(=O)cc1N (stereo unspecified)	6.5% (inactive)
O=C(c1ccc(O)cc1)c1ccc(C(=O)O)c(C(=O)O)c1	-0.1% (inactive)
COc1ccc(N(CC(=O)NC2CCCCCCC2)S(=O)(=O)c2c(C)nn(C)c2C)cc1	42.8% (inactive)
Cc1ccc(C(=O)Nc2c(C#N)c(C)c(C)n2Cc2ccccc2)cc1	23.9% (inactive)
COc1cccc(-c2nnc(N(C)C(=O)c3ccno3)s2)c1	11.1% (inactive)
Cc1ccc(C)c(NC(=O)C2Cc3ccccc3CN2C(=O)OCc2ccccc2)c1 (stereo unspecified)	62.3% (active)
COc1ccc(-c2csc(N3CCN(Cc4ccc5c(c4)OCO5)CC3)n2)cc1	-20.9% (inactive)
Cc1nc2cc(-c3ccc(F)cc3)nn2c(N2CCOCC2)c1C	5.1% (inactive)
CCn1c(=N)n(CC(=O)c2cccc(OC)c2)c2ccccc21	-12.1% (inactive)
COc1ccccc1Oc1ccc(S(=O)(=O)Nc2cccnc2)cc1	87.6% (active)
C=CCNC(=O)c1cc2nc(C3CC3)cc(C(F)F)n2n1	51.2% (active)
CCOC(=O)CNC(=O)CSc1nnc(-c2cccc(OC)c2)n1CC	20.1% (inactive)
Clc1ccc(COn2c(-c3ccc(Cl)cc3Cl)nc3ncccc32)cc1	96.6% (active)
O=C(CSc1nc(-c2ccco2)cc(C(F)(F)F)n1)NCc1cccs1	8.5% (inactive)
CCCC(=O)N1c2ccc(-c3csc(N)n3)cc2CC1C (stereo unspecified)	4.4% (inactive)
CC1(C)CC(=O)c2cc(OCC(=O)NCC3CCCO3)ccc2O1 (stereo unspecified)	16.2% (inactive)
Cc1cccc2c(=O)n3c(nc12)CCCCC3	28.1% (inactive)
CC(C)CNC(=O)c1cc(-c2ccc(Br)cc2)on1	-6.3% (inactive)
Cc1cccc(N2C(=O)SC(N(CC(=O)O)c3cccc(C)c3)C2=O)c1 (stereo unspecified)	1.5% (inactive)
COc1ccc(C(=O)Nc2ccc(CN3CCOCC3)cc2)cc1	16.2% (inactive)
CCOC(=O)n1c(SCC(=O)N(CC)CC)nc2ccccc21	2.8% (inactive)
CN1CCN(C(=O)Cn2c(C(F)(F)F)nc3ccccc32)CC1	-11.1% (inactive)
CC(C)Cn1c(CN(Cc2ccccc2)Cc2ccccc2)nc2c1c(=O)n(C)c(=O)n2C	17.7% (inactive)
O=C(O)c1cc2ccccc2c(=O)s1	15.6% (inactive)

Compound	inhibition
O=C(c1cccc2ccccc12)N1CCN(c2ccccc2F)CC1	35.4% (inactive)
Cc1cccc(-n2nc3c(c2NC(=O)c2ccc(Br)o2)CSC3)c1C	-0.9% (inactive)
Cc1cc(C)c(S(=O)(=O)c2ccccc2)c(OC(=O)c2c(F)cccc2Cl)n1	12.4% (inactive)
O=C(Oc1cccnc1)c1cc2ccccc2oc1=O	-9.9% (inactive)
O=C(CN1C(=O)NC2(CCCC2)C1=O)Nc1ccc(F)c(F)c1F	0.4% (inactive)
COc1ccccc1-c1cc(C(=O)N2CCCCC2)no1	52.8% (active)
CC(=O)c1ccc(NC(=O)N[C@@H](Cc2ccccc2)C(=O)O)cc1	28.5% (inactive)
CCc1ccccc1NC(=O)CN(C)S(=O)(=O)c1ccc2c(c1)c(=O)n(C)c(=O)n2C	7.1% (inactive)
C/C(=N\c1nc2ccccc2n1C)c1cc(Cl)ccc1O	-5.8% (inactive)
O=C(Cc1ccc(-n2c(=O)c3sccc3n(Cc3ccc(F)cc3)c2=O)cc1)NCc1ccco1	49.5% (inactive)
CCc1ccc2oc(-c3ccc(N)cc3)nc2c1	-5.5% (inactive)
COc1ccc(OC)c(C(=O)c2ccc(C(=O)O)cc2)c1	-2.7% (inactive)
COc1ccc(N2C(=O)CN=C2Nc2cccc(C)c2C)cc1OC	17.1% (inactive)
COc1ccc(C(=O)n2nc(-c3ccc(C)cc3)nc2N)cc1OC	-2.6% (inactive)
COC(=O)CNS(=O)(=O)c1ccc(OC)cc1	10.3% (inactive)
Oc1c(C(c2cccs2)N2CCN(c3ccc(F)cc3)CC2)sc2ncnn12 (stereo unspecified)	87.6% (active)
O=C(NC1CCCCC1)c1ccc2c(=O)n(CC3CCCO3)c(=O)[nH]c2c1 (stereo unspecified)	0.4% (inactive)
Cc1cc(C(=O)OC(C)C(=O)Nc2cccc(S(=O)(=O)N3CCOCC3)c2)c(C)o1 (stereo unspecified)	96.4% (active)
N#Cc1cccc(NC(=O)CCC2CCCC2)c1	73.6% (active)
COc1ccc(C(=O)Nc2ccccc2C(=O)N/N=C/c2ccc(O)c(OC)c2)cc1	87.2% (active)
CC(C)C(=O)N1CCN(CCN=CC2=C(O)CC(c3ccco3)CC2=O)CC1 (stereo unspecified)	2.8% (inactive)
CCC(=O)OCc1c(C(F)(F)F)nn(C)c1Oc1cccc(C(F)(F)F)c1	57.7% (active)
COc1ccc(NC(=O)Cn2c(-c3ccc(OC)cc3)cn(-c3ccc(C)cc3)c2=O)cc1	-4.3% (inactive)
Cc1ccc(C2C(C#N)C(C#N)N3CCCN23)cc1 (stereo unspecified)	-7.9% (inactive)

Compound	inhibition
CC(C)=CC(=O)Nc1nnc(-c2ccc(F)cc2)s1	4.7% (inactive)
O=C(Nc1c(C(=O)N2CCCCC2)cnn1-c1ccccc1)c1ccco1	-7.8% (inactive)
O=C(Cn1cnc2c(cnn2-c2ccccc2)c1=O)NCc1ccccc1	-10.8% (inactive)
O=c1c2ccccc2nc2n1C(CSCc1cccc(C(F)(F)F)c1)CS2 (stereo unspecified)	84.1% (active)
CCOC(=O)C1CCN(C(=O)C2CCN(S(=O)(=O)CC)CC2)CC1	-18.2% (inactive)
CCn1nc(C(=O)OCC(=O)N2c3ccccc3CC2C)c2ccccc2c1=O (stereo unspecified)	66.9% (active)
CCOC(=O)c1cc2sccc2n1Cc1ccc(C#N)cc1	96.9% (active)
Cc1ccc(C(=O)NC2CCN(C(=O)N3CCOCC3)CC2)cc1	-1.3% (inactive)
CC(NC(=O)COc1ccccc1)C(=O)NC1=NCCS1 (stereo unspecified)	10.5% (inactive)
COc1cc(Cl)c(S(=O)(=O)N2CCN(Cc3ccc4c(c3)OCO4)CC2)cc1Cl	36.2% (inactive)
COc1ccc(NC(C)=O)cc1NC(=O)CN1CCN(c2ccccn2)CC1	-7.2% (inactive)
CCC(=NC1CC(C)(C)NC(C)(C)C1)C1=C(O)CC(C)(C)CC1=O	3.6% (inactive)
CCCOC(=O)Nc1sc2c(c1C(=O)OCC)CCC2	-7.3% (inactive)
CCc1ccccc1NC1c2ccccc2C(=O)N1c1cccnc1 (stereo unspecified)	81.5% (active)
O=C(O)c1ccc(COc2c(F)c(F)cc(F)c2F)o1	-3.2% (inactive)
O=C(NCc1ccco1)C1CCCN(S(=O)(=O)c2cnc[nH]2)C1 (stereo unspecified)	55.3% (active)
O=C(COC(=O)c1ccccc1C(=O)c1ccccc1)c1ccco1	84.4% (active)
CC(C)c1nc(N2CCOCC2)c(C#N)c2c1COC(C)(C)C2	55.5% (active)
O=C(O)C1CC(=O)N(Cc2cccnc2)C1 (stereo unspecified)	-2.1% (inactive)
COc1ccc2[nH]c(=O)c(CN(CC3CCCO3)C(=O)Nc3ccccc3)cc2c1 (stereo unspecified)	32.6% (inactive)
O=C(Nc1ccc(N2CCN(C(=O)c3ccccc3)CC2)c(Cl)c1)c1cccnc1	22.7% (inactive)
CC(=O)c1c(C)n([O-])c2ccccc2[n+]1=O	-0.9% (inactive)
O=c1c2ccccc2nnn1CSc1nnnn1-c1ccccc1	74.2% (active)
COc1ccc(-n2nnc3c(=O)n(CC(=O)OCc4ccccc4)cnc32)cc1	3.9% (inactive)
